RORg inh – qHTS for inhibitors of ROR gamma transcriptional activity. 5.4% of 310,000 active. Drosophila S2 Gal4-RORgamma UAS-luciferase reporter, 20 h. Nuclear receptor ROR-gamma (Mus musculus), P51450. Potency, µM (highest dose often 53.6 µM), for inactives: at the top dose activity change, negative = inhibition, usual class: inhibitors. AID 2551, 2010; also: potency is read from the fitted curve at half-maximal effect; % is scaled to controls: 0 for no effect and ±100 for the full control effect; nearly all actives have a fitted effect of over 60% in size
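Schneider cells (Drosophila), stable Gal4 DBD–ROR gamma + UAS-luc; 1 hr cmpd preincubation; Cu2+ induction 700 uM final; 20 hr ambient; luminescence.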
CtBP-E1A blk – qHTS Assay for Inhibitors of the CtBP/E1A Interaction. CtBP / adenovirus E1A interaction (AlphaScreen). AlphaScreen GST-E1A/His-CtBP binding, 1536-well; stronger effect = lower value. activity change, % (no concentration beside the values). 0.49% of 340,000 active. AID 651724, 2012; in the data active = activity change below about -65%; inconclusive = mostly about -30% to -63%; also: % is scaled to controls: 0 for no effect and ±100 for the full control effect
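AlphaScreen with 125 nM GST-E1A and 125 nM His-CtBP (5X stocks) in Tris pH 8.0, 300 mM NaCl, BSA, Tween 20, TCEP. Compounds preincubated 2 h at 37 deg C, then glutathione donor/nickel acceptor beads added for 1 h at 37 deg C in dark.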
p53 reactivation – qHTS assay for re-activators of p53 using a Luc reporter | H1299 p53-A138V BP100-luciferase reporter, luminescence, 24 h | 0.063% of 320,000 active | Potency, µM (doses to about 92.2 µM), for the others: at the top dose activity change, positive = activation, usual class: activators | AID 504706, 2011; also: potency is read from the fitted curve at half-maximal effect; % of control where 0% means no effect; nearly all actives have a fitted effect of over 45% in size
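H1299 (p53-null), stable ts p53-A138V + BP100-Luc; 1000 cells/well, Opti-MEM/10% FBS; cpd 4 pt, 1:5; 24 h, 37 deg C, 5% CO2; detection reagent 10 min RT; luminescence.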
Gal4-VP16 FLuc – VP16 counterscreen qHTS for inhibitors of ROR gamma transcriptional activity | Drosophila S2 Gal4-VP16 UAS-luciferase, luminescence, 20 h | Potency, µM (doses to about 53.6 µM), inactives show at the highest dose activity, negative = inhibition, most hits filed as inhibitors | 3.5% of 310,000 active | AID 2546, 2010;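 also: Gal4-VP16 expression switched on by copper sulfate through the metallothionein promoter; potency is read from the fitted curve at half-maximal effect; % is scaled to controls: 0 for no effect and ±100 for the full control effect; nearly all actives have a fitted effect of over 50% in size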
Six1-Eya2 inh – qHTS Assay for Inhibitors of the Six1/Eya2 Interaction | AlphaScreen GST-Six1/His-Eya2 binding, biochemical; stronger effect = lower value | 0.56% of 360,000 active | Homeobox protein SIX1 (Homo sapiens) + Protein phosphatase EYA2 (Homo sapiens), … | activity change, % (no concentration beside the values) | AID 651725, 2012; in the data active = activity change below about -65%; inconclusive = mostly about -30% to -63%; also: % is scaled to controls: 0 for no effect and ±100 for the full control effect
Target sequence (O00167 whole entry, looked up): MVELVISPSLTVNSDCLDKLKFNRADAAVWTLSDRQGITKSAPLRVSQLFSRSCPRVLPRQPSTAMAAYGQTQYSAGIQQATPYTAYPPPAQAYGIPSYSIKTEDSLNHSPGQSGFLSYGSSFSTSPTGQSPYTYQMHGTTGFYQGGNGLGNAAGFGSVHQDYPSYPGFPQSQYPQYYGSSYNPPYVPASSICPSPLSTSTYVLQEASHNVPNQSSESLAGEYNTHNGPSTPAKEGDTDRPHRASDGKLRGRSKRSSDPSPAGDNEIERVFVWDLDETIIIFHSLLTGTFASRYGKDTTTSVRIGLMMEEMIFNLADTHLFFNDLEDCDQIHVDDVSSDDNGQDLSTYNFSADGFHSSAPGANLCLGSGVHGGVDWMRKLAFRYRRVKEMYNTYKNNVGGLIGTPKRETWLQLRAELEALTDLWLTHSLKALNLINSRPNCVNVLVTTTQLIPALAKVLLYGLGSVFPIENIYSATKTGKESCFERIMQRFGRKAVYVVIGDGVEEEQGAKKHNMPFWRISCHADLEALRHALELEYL
Target sequence (Q15475 whole entry, looked up): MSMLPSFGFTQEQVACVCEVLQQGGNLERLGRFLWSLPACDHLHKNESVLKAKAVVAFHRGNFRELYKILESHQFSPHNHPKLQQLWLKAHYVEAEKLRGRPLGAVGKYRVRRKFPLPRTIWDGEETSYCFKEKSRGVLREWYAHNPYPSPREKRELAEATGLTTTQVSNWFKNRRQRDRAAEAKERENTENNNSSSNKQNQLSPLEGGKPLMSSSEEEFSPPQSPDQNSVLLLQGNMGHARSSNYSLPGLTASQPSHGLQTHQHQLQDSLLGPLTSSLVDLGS
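Six1/Eya2 binding was read as AlphaScreen signal after compounds were pinned into GST-Six1 plus His-tagged Eya2 (5X stock 250/500 nM) in pH 8.0 Tris/NaCl/TCEP buffer, beads added, then incubated 1 h, 37 C, dark.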
Active calls of the source: *; ? = inconclusive; · = no result given; [ ] = remark or other dose. Compounds with a hit are over-represented: about 5.4% of the library has one in this group of screens. Unless noted, calls follow the shape of the dose curve; as a rule, active = well fitted curve in the direction sought with a large enough effect; inconclusive = small, poorly fitted or top-dose-only effect, or another doubt; inactive = no such curve, though single readings can be large; an effect the other way counts as inactive or inconclusive.

SMILES	RORg inh	CtBP-E1A blk	p53 reactivation	Gal4-VP16 FLuc	Six1-Eya2 inh
Cc1cc2nc(-c3cccnc3SCC(=O)NCc3ccco3)[nH]c2cc1C	11µM*	-10	?	13µM*	-14
Brc1cccc(-c2nnc(SCc3nc4ccccc4[nH]3)o2)c1	11µM*	11	-8%	-17%	1
C/C=C1\COC(C(=O)NCc2ccccn2)(C(F)(F)F)C=C1C=C(C)C (configuration not stated)	?	·	·	-19%	·
C=CC[C@@H](Cc1ccc(F)cc1)C(=O)OC[C@@H]1CCCN1C(=O)[C@@H](CC=C)CC(=O)N(CCO)Cc1ccccc1	·	-1	-2%	·	-3
CN1CCN(c2ccc(Nc3c4ccccc4nc4ccccc34)cc2)CC1	-44%	·	·	10µM*	·
COc1ccc(C2=NCCc3cc(OC)c(OC)cc32)cc1OC	-7%	4	-7%	6.3µM*	-7
Cc1cc(N2CCCC2)nc2ccccc12	-11%	·	-1%	8%[10 µM]	9
COc1ccc2nc(/N=C/c3c(C)[nH]n(-c4ccc(C)cc4)c3=O)sc2c1	-71%	?	13%	-8%	-76*
CCCC(=O)NC(c1ccccc1OC)c1ccc2cccnc2c1O (configuration not stated)	5µM*	-84*	12%	2.2µM*	-88*
Cc1cc(N/N=C2/CCCc3ccccc32)nc2ccccc12	2µM*	2	?	11µM*	0
C=CCn1c(=S)[nH]c2ccccc2c1=O	5.6µM*	-3	-4%	4.5µM*	6
COc1ccc(S(=O)(=O)N2CCN(C(=O)c3cc(-c4ccc(C)cc4)n[nH]3)CC2)cc1	?	17	·	-2%	6
Cc1ccccc1CN1[C@@H](CC2CCCCC2)COCCS1(=O)=O	7%	-10	·	-2%	6
CCc1ccc2oc(-c3cc(N)cc(C)c3O)nc2c1	?	-23	?	8.9µM*	0
COc1ccc(-c2cn[nH]c2-c2ccc(OCc3ccccc3)cc2O)cc1OC	7%	-11	-11%	-2%	-14
CO/N=C/c1ccc(N2CCN(C(=O)c3cccc(C(F)(F)F)c3)CC2)c([N+](=O)[O-])c1	?	?	-10%	?	?
c1ccc2[nH]c(CSc3nc4ccccc4s3)nc2c1	20µM*	-2	?	?	8
Cc1ccnc(SCC(=O)Nc2c(C)n(C)n(-c3ccccc3)c2=O)n1	0%	12	2%	2%	2
Cc1c(CN(C)C)c2c(n1Cc1ccccc1)C(=O)c1ccc(Br)cc1-2	?	?	-1%	-18%	-65*
COC(=O)c1ccc(C(=O)OC)c(NC(=O)CN(c2ccc3c(c2)OCO3)S(C)(=O)=O)c1	7%	6	1%	2%	-2
COc1cc(/C=N/Nc2nc3c(c(=O)n(C)c(=O)n3C)n2Cc2ccccc2)ccc1OC(=O)c1ccco1	-23%	16	24%	18µM*	-16
COC(=O)c1ccccc1S(=O)(=O)N1CCC(C(=O)OCc2cccc(OC)c2OC)CC1	·	5	-3%	·	-1
CCOC(=O)COc1ccc(S(=O)(=O)NCc2ccncc2)cc1	?	11	-2%	11µM*	5
O=C(Nc1ccc([N+](=O)[O-])cc1)C(=O)Nc1cccc(C(=O)O)c1	0.35µM*	9	-11%	1µM*	-2
CC(CNC(=O)c1cc(COc2ccc3ncccc3c2)on1)c1ccccc1 (configuration not stated)	?	-10	-11%	10µM*	-1
SMILES	RORg inh	CtBP-E1A blk	p53 reactivation	Gal4-VP16 FLuc	Six1-Eya2 inh
O=c1/c(=C/c2ccc(O)cc2)sc2nc3cc(Br)cnc3n12	-2%	·	6%	-17%	·
CCOC(=O)c1ccc(NC(=O)c2nc[nH]c2C(=O)N2CCC(C)CC2)cc1	10µM*	-4	-3%	?	-2
Cc1ccc(C)c(-c2cc(C(=O)NNC(=S)NCC(C)C)c3ccccc3n2)c1	1.1µM*	-4	-22%	?	-7
Cc1nn(-c2ccccc2)c(C)c1/C=C/C(=O)OCC(=O)Nc1ccc(S(N)(=O)=O)cc1	·	-88*	6%	·	-20
Cc1nc(N/N=C\c2ccc3c(c2)OCO3)sc1C	-39%[1.91 µM]	-7	?	?	-11
CN1C(=O)CC[C@@H]1c1cccnc1	-1%[16.9 µM]	·	·	2%[17 µM]	·
O=C(N/N=C/c1cccs1)c1cccc(NC(=O)c2ccccc2Cl)c1	?	-13	7%	14µM*	-24
O=C(Nc1cccnc1)c1ccc([N+](=O)[O-])s1	·	-15	?	·	-2
O=C([C@@H]1CCCN1C1=NS(=O)(=O)c2ccccc21)N1CCN(c2ccccc2)CC1	·	-1	·	·	-1
COC(=O)C1[C@@H](OC)C(OC(=O)COc2ccc(OC)cc2)C[C@@H]2CN3CCc4c([nH]c5cc(OC)ccc45)[C@H]3C[C@H]12 (some centres not stated)	12%	·	·	-7%	·
COc1cc(/C=N/N=C2\CC3CCC2(C)C3(C)C)ccc1O (configuration not stated)	?	-3	·	?	0
CN(C)c1ccc(NC(=O)c2ccc(COc3cccc(Cl)c3)o2)cc1	31%	?	?	-3%	-72*
Cn1c(NC(=O)c2ccc(F)cc2)nc2ccccc21	0.45µM*	5	·	1.3µM*	-6
NC(=S)N=Nc1c(O)n(CCCl)c2ccc(Br)cc12	0.79µM*	?	-5%	3.5µM*	-9
COc1ccc(NC(=S)N(CCN2CCCCC2)Cc2ccco2)cc1	?	-5	8%	-12%	-9
COc1cc(-c2nc3cnccn3c2Nc2ccc(C(C)C)cc2)ccc1O	14µM*	4	-11%	10µM*	2
Cc1[nH]n(C(N)=S)c(=O)c1N=Nc1ccc(Br)cc1	0.35µM*	·	?	2µM*	6
CCC(NC(=O)CCc1c(C)c2cc3c(-c4ccccc4)coc3cc2oc1=O)C(=O)O (configuration not stated)	-34%	-77*	-2%	-22%	-23
Cc1ccc(/C=C2\SC(=S)N(CCCC(=O)NC3CCCC3)C2=O)cc1	1.6µM*	-2	-26%	?	10
CC1CCCN(S(=O)(=O)c2ccc(C(=O)Nc3nnc(C4=COCCO4)o3)cc2)C1 (configuration not stated)	0.79µM*	·	-9%	1.1µM*	·
FC(F)Sc1ccc(NC(=S)NC2CCCCC2)cc1	8.9µM*	-1	?	?	2
CC(/C=C/c1ccc2c(c1)OCO2)=N\NC(=O)C(O)c1ccccc1 (configuration not stated)	16%	5	4%	20%	-20
Cc1ccc(NC(=O)CCl)c(C)c1	-20%	4	-9%	-10%	7
